The entries come from a sample that favours hits as a whole.
BoNT-F LC inh: blocks Botulinum neurotoxin F light chain protease; Multiplex microsphere protease cleavage assay, flow cytometry; 360,000 compounds, 0.22% hits; AID 588497; inhibition, % at 10 µM; in the data active = inhibition above about 35%, passing the limit was not always enough; inconclusive = no clear call, values can overlap the other calls
Autofluor counter: compound fluorescence in toxin protease inhibitor counterscreen; AID 624483; compound autofluorescence counterscreen, microsphere flow cytometry; stronger effect = higher value; 360,000 compounds, 3.1% hits; fluorescence intensity (test concentration not listed); in the data active = fluorescence intensity above about 16000; inconclusive = no clear call, values can overlap the other calls
TcdB GH inh: blocks C. difficile toxin B glycohydrolase activity | P18177 | TcdB glycohydrolase enzymatic assay, plate reader | AID 652162 | inhibition, % at 9.99 µM | 350,000 compounds, 0.24% hits; in the data active = inhibition above about 10%
Target sequence (P18177 whole entry, looked up): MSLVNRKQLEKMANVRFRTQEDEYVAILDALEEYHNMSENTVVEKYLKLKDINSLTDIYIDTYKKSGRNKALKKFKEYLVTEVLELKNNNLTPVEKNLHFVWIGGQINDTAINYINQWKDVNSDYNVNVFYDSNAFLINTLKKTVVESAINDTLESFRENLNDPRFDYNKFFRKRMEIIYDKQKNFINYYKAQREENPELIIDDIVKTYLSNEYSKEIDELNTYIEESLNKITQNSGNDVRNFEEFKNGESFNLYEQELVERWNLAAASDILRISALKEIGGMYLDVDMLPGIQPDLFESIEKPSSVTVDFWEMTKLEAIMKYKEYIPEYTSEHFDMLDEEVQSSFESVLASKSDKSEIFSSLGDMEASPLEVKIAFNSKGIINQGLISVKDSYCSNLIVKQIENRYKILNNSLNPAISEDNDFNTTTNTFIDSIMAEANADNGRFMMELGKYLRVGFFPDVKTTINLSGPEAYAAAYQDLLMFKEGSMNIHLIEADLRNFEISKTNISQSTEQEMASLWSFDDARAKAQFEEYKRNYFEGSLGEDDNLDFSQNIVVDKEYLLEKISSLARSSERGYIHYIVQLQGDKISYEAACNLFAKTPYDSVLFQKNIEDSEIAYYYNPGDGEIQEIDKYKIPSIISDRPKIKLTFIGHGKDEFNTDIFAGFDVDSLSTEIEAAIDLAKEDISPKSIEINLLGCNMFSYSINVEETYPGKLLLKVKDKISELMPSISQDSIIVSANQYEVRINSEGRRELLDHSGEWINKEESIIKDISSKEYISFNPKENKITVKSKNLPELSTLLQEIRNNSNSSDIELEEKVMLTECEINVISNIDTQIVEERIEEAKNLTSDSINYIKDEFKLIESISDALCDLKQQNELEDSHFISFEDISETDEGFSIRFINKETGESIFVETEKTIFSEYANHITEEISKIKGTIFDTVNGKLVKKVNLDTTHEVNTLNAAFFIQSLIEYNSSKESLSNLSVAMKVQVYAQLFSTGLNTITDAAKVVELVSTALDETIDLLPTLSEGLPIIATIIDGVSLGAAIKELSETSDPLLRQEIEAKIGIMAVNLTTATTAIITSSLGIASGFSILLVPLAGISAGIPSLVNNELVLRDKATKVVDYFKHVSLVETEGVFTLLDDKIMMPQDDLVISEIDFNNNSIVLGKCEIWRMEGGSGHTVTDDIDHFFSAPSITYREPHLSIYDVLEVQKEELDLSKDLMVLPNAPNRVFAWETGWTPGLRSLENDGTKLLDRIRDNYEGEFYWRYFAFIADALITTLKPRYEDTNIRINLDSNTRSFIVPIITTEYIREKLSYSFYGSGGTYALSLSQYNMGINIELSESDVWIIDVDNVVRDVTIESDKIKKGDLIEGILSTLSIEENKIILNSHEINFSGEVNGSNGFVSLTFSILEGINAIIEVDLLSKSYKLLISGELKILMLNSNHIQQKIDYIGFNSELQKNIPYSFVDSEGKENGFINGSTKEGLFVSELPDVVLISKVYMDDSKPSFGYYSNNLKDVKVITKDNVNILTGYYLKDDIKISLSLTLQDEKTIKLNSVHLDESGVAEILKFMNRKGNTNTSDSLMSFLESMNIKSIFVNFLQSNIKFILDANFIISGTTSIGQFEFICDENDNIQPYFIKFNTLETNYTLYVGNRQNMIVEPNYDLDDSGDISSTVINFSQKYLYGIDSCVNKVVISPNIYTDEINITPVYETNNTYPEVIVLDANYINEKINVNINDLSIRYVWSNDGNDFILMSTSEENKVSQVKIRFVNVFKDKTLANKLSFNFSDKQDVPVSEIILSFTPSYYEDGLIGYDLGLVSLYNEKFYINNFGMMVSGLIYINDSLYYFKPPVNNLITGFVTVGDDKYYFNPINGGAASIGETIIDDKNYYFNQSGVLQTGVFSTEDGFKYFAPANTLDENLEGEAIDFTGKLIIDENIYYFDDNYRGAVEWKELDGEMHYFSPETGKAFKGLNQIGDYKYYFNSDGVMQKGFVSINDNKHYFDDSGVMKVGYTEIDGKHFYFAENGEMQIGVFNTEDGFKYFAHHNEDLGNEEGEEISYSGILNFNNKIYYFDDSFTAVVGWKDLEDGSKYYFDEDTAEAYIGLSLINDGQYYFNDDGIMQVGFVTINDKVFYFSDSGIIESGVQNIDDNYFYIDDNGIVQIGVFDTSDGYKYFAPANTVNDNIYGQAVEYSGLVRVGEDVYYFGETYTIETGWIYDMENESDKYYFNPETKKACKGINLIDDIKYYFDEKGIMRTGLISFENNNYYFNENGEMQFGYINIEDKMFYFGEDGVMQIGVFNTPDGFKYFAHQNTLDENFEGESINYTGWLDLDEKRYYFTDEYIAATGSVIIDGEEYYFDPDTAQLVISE
Anthrax LF prot: anthrax lethal factor protease inhibition; inhibition, % at 10 µM; multiplex microsphere protease cleavage assay, LF; AID 588501; 360,000 compounds, 0.12% hits
BoNT A protease: BoNT A light chain protease inhibition | 360,000 compounds, 0.17% hits | inhibition, % at 10 µM | multiplex microsphere protease substrate cleavage, flow cytometry
Numbers stand for hits; 0 = inactive; ? = inconclusive; - = no result given. Cut-off read from the data, not from the text of the source, unless noted: active = inhibition above about 30%; inconclusive = no clear call, values can overlap the other calls; inactive = below that.

SMILES | BoNT-F LC inh | Autofluor counter | TcdB GH inh | Anthrax LF prot | BoNT A protease
O=C(Nc1ccccc1)Nc1cccc(C(F)(F)F)c1 | 0 | 0 | 0 | 0 | 0
CNC(=S)N1CCc2sccc2C1C (stereo unspecified) | 0 | 0 | 0 | 0 | 0
CCOC(=O)N1CCN(C(=O)COc2ccc(S(=O)(=O)Nc3ccc(OCC)cc3)cc2)CC1 | 0 | 17078 | - | 0 | ?
COc1cc(S(=O)(=O)Nc2ccccc2C)ccc1Cl | 0 | 0 | - | 0 | 0
C[C@@H]1CN([C@@H](C)CO)C(=O)c2cccc(NC(=O)c3ccc(-c4nccs4)cc3)c2O[C@H]1CN(C)Cc1ccc2c(c1)OCO2 | - | - | 0 | - | -
Cc1cc(C)nc(Nc2n[nH]c(COc3ccc4ccccc4c3)n2)n1 | 0 | 22079 | - | 0 | 0
Cc1cccc2[nH]c3c(N4CCC5(CC4)OCCO5)ncnc3c12 | 0 | 22045 | - | 0 | ?
Clc1ccc(Cl)c(-c2nn3c(COc4ccccc4)nnc3s2)c1 | 0 | 0 | - | 0 | 0
COc1ccc(CN(C)C[C@H]2OCCCC[C@@H](C)Oc3ccc(NC(=O)c4ccccc4)cc3C(=O)N([C@@H](C)CO)C[C@H]2C)cc1 | - | - | 0 | - | -
O=C(NC1CCOC1=O)c1ccccc1 (stereo unspecified) | 0 | 0 | 0 | 0 | 0
CCCCCOc1ccc(NC(=O)C2OC3OC(C)(C)OC3C3OC(C)(C)OC23)cc1 (stereo unspecified) | 0 | 0 | - | 0 | 0
Cc1noc(C)c1S(=O)(=O)Nc1ccc2c(c1)C(=O)N([C@@H](C)CO)C[C@@H](C)[C@H](CN(C)C(=O)Nc1ccccc1)OCCCC[C@@H](C)O2 | - | - | 0 | - | -
O=C1/C(=C/c2cccnc2)SC(=NCc2ccccc2)N1Cc1ccccc1 | 0 | 0 | 10 | 0 | 0
CSCCC(N=Cc1c(O)n(-c2ccc(Br)cc2)c(=O)[nH]c1=O)C(=O)OC(C)(C)C (stereo unspecified) | 0 | 21352 | - | 0 | ?
CC(=O)Nc1ccc(NC(=S)NC(=O)c2ccc([N+](=O)[O-])cc2)cc1 | 0 | 0 | - | 0 | 0
CN1C(=O)NC(c2ccccc2)C2=C1CN(CCc1ccccc1)C2=O (stereo unspecified) | 0 | 20821 | - | 0 | ?
CC1(C)NC(=O)N(CCCOc2ccc3c(c2)CCC3)C1=O | 0 | 0 | - | 0 | 0
CCC(=O)Nc1ccc2nc(SCC(=O)N3CCCC3)sc2c1 | 0 | 20940 | 0 | 0 | 0
CCNc1nc(NCC)nc(OCCNS(=O)(=O)c2cc(C)ccc2C)n1 | 0 | 21064 | - | 0 | ?
CCOc1ccc(NC(=O)N2CCC(c3ccc(C)cc3)C2)cc1 (stereo unspecified) | 0 | 22970 | - | 0 | 0
CCN(CC)c1ccc(C=Nc2cc(C)cc(C)c2)c(O)c1 | 0 | 0 | 0 | 0 | 50
CCCc1ncc(C(=O)c2ccc(OC)cc2)n1C | 0 | 24262 | - | 0 | 0
CCc1cccc(NC(=O)C2CC2c2ccccc2)c1 (stereo unspecified) | 36 | 0 | 0 | 0 | 0
Cc1cc(N2CCCCCC2)nc2ccc(F)cc12 | 0 | 19022 | - | 0 | 0
N#Cc1ccc(CSc2nnc(-c3ccccc3)n2Cc2ccco2)cc1 | 0 | 24109 | - | 0 | ?
SMILES | BoNT-F LC inh | Autofluor counter | TcdB GH inh | Anthrax LF prot | BoNT A protease
O=C(c1ccccc1F)N1CCN(c2ccccc2F)CC1 | 0 | 0 | - | 0 | 0
COc1ccccc1-c1c(C)oc2c(CN3CCN(C)CC3)c(O)ccc2c1=O | 0 | 21100 | - | 0 | ?
COc1ccccc1N1CCN(c2cc(=O)n(-c3ccc(Br)cc3)c(=O)[nH]2)CC1 | 0 | 21225 | - | 0 | 0
NS(=O)(=O)c1ccc(NC(=O)CSc2ccc3ccccc3n2)cc1 | 0 | 16858 | - | 0 | 0
CCCc1cc(=O)oc2c3c(cc(OCC(=O)NCCCn4ccnc4)c12)OC(C)(C)CC3 | 0 | 0 | 11 | 0 | 0
O=C(NC1CCCCC1)C1CCN(c2ncccn2)CC1 | 0 | 0 | 0 | 0 | 0
COc1ccc2nc3c(nc2c1)CCCC3 | 0 | 0 | 0 | 0 | 0
COc1ccccc1CN(C)C[C@H]1OCc2cn(nn2)CCCC(=O)N([C@H](C)CO)C[C@H]1C | - | - | 0 | - | -
CCN1C(=O)/C(=C\N(C)C)c2ccccc21 | 0 | 0 | - | 0 | 0
COCCNC(=O)c1cc(-c2cccs2)on1 | 0 | 0 | 0 | 0 | 0
Cn1cnnc1SCC(=O)Nc1ccc2nc(SCc3cccc4ccccc34)sc2c1 | 0 | 0 | - | 0 | 0
O=C(c1cccs1)N(CC1CCCO1)c1nc(-c2ccccc2)cs1 (stereo unspecified) | 0 | 23325 | - | 0 | 0
Cc1cccc(C)c1OCC(O)CNC(C)(C)C (stereo unspecified) | 0 | 16186 | - | 0 | 0
CCc1c(C)sc(NC(=O)OC)c1C(N)=O | 0 | 17066 | - | 0 | 0
O=C(NCCO)C(=O)NCC1CCCN1S(=O)(=O)c1cccs1 (stereo unspecified) | 0 | 0 | 0 | 0 | 0
Cc1ccc(S(=O)(=O)Nc2ccc3c(c2)C(=O)N([C@@H](C)CO)C[C@@H](C)[C@H](CN(C)S(=O)(=O)c2ccc(F)cc2)OCCCC[C@@H](C)O3)cc1 | - | - | 0 | - | -
CCCCC(=O)Nc1nc(C)c(C(C)=O)s1 | 0 | 0 | 0 | 0 | 0
O=S(=O)(c1ccc(NC(=S)N/N=C/c2ccc(Oc3ccccc3)cc2)cc1)N1CCOCC1 | 0 | 0 | 0 | 0 | 0
CCCC#Cc1ccc2c(c1)[C@H]1[C@H](CCN1S(=O)(=O)c1cn(C)cn1)[C@H](CO)N2 | - | - | 0 | - | -
O=C(N/N=C\c1ccncc1)c1ccccc1O | 0 | 0 | 0 | 0 | 0
COc1cnc(-c2ccccn2)nc1Oc1ccc(Cl)c2ccccc12 | 0 | 17538 | - | 0 | 0
CCOC(=O)c1snc2c(=O)[nH]cnc12 | 0 | 18607 | - | 0 | 0
CC(=O)Nc1ccc(S(=O)(=O)Nc2nnc(C(C)C)s2)cc1 | 0 | 16628 | - | 0 | 0
CN(C)C(=O)C[C@H]1CC[C@H]2[C@@H](COc3ccc(NC(=O)c4ccc(F)c(F)c4)cc3C(=O)N2C)O1 | - | - | 0 | - | -
COC(=O)CSc1nnc(-c2ccncc2)n1N | 0 | 19048 | - | 0 | 0
SMILES | BoNT-F LC inh | Autofluor counter | TcdB GH inh | Anthrax LF prot | BoNT A protease
S=C(Nc1ccccc1)Nc1ccc(OCc2ccccc2)cc1 | 0 | 19054 | - | 0 | ?
O=C(CCCSc1nc2ccccc2[nH]1)N1CCN(c2ccccc2)CC1 | 0 | 20365 | - | 0 | 0
COc1cccc(CNC(=O)C2CCN(S(=O)(=O)N3CCCCC3)CC2)c1 | 0 | 21716 | - | 0 | 0
CCCN1[C@@H]2c3ccc(/C=C/c4ccccc4)c(=O)n3C[C@@H]2[C@@H](CO)[C@@H]1C(=O)N1CCOCC1 | - | - | 0 | - | -
CC(=O)Cc1nsc(NC(=O)c2ccccc2Cl)n1 | 0 | 0 | 0 | 0 | 0
CCN(CC)c1ccc(N=Cc2ccc(N(CC)CC)cc2O)cc1 | 0 | 22151 | - | 0 | ?
CCOC(=O)C(Sc1nnc(-c2ccncc2)o1)C(C)=O (stereo unspecified) | 0 | 16214 | - | 0 | 0
COc1ccc(NC(=O)c2[nH]c(C)c(C(C)=O)c2C)cc1 | 0 | 0 | 0 | 0 | 0
Cc1ccc(S(=O)(=O)Nc2ccc3c(c2)C(=O)N([C@@H](C)CO)C[C@H](C)[C@H](CN(C)S(=O)(=O)c2cccs2)OCCCC[C@@H](C)O3)cc1 | - | - | 0 | - | -
O=C(CCN1C(=O)c2ccccc2S1(=O)=O)NCc1ccc(F)cc1 | ? | ? | 0 | ? | ?
